Compounds with a hit are over-represented: about 12% of the library has one in this group of screens.
Pf growth 96h: Primary qHTS for delayed death inhibitors of the malarial parasite plastid, 96 hour incubation; P. falciparum luciferase reporter growth, 96 h; Potency, µM (doses to about 28.7 µM), without a hit: at the top dose activity change, negative = inhibition, most hits filed as inhibitors; actives 6.9% (n = 320,000); AID 504834, 2011; further: on the % scale 0 is the no-effect control and ±100 the full control effect
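P. falciparum expressing integrated firefly luciferase, in erythrocytes at 2% hematocrit, 0.05% parasitemia, incubated with compounds 96 h at 37 C, 5% CO2. Growth inhibition read as loss of luminescence; two-generation exposure targets delayed-death apicoplast inhibitors.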
Pf growth 48h: Primary qHTS for delayed death inhibitors of the malarial parasite plastid, 48 hour incubation. P. falciparum luciferase growth in erythrocytes, 48 h. Potency, µM (top dose mostly 28.7 µM), for the others: at the top dose activity change, negative = inhibition, usual class: inhibitors. actives 5.9% (n = 310,000); further: on the % scale 0 is the no-effect control and ±100 the full control effect
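A one-generation exposure of luciferase-tagged malaria parasites in RPMI 1640/Albumax erythrocyte culture, 37 C and 5% CO2. Inhibition is inferred from decreased luminescence after adding detection reagent.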
SARS PLpro yeast: qHTS of Yeast-based Assay for SARS-CoV PLP; S. cerevisiae expressing SARS-CoV PLpro, growth rescue; Potency, µM (series often up to 32.9 µM), without a hit: top-dose activity, positive = growth rescue, hits mostly activators; actives 0.19% (n = 330,000); calls by dose curve; further: 0% is about no effect; nearly all actives have a fitted effect of over 55% in size
Sm TGR inh: qHTS Assay for the Inhibitors of Schistosoma Mansoni Peroxiredoxins; Schistosoma mansoni thioredoxin glutathione reductase (TGR), Q962Y6; purified TGR, DTNB reduction, TNB absorbance 405 nm; Potency, µM (top dose mostly 114 µM), for the others: at the top dose activity change, negative = inhibition, actives largely listed as inhibitors; actives 3% (n = 360,000); AID 485364, 2010; further: on the % scale 0 is the no-effect control and ±100 the full control effect; nearly all actives have a fitted effect of over 60% in size
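First, TGR (20 nM dispensed) and NADPH were mixed with compound. Second, a 15 min room-temperature incubation followed. Third, further NADPH and then DTNB were added to start the reaction. Finally, TNB absorbance was monitored kinetically.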
* marks the source's active call; other numbers are inactive results; ? = inconclusive; . = no result shown; [ ] = another dose, or the depositor's remark. Unless noted, the call rests on the fitted dose curve; in most records, active means well fitted curve in the direction sought with a large enough effect; inconclusive means small, poorly fitted or top-dose-only effect, or another doubt; inactive means no such curve, though single readings can be large; an effect the other way counts as inactive or inconclusive. Potency means the concentration at half of the fitted maximal effect.

SMILES	Pf growth 96h	Pf growth 48h	SARS PLpro yeast	Sm TGR inh
CCN(CC)c1ccc(CNS(=O)(=O)c2cc3c(cc2C)NC(=O)CO3)cc1	.	.	.	2%
N#Cc1ccc(Nc2nn3c(=O)c4ccccc4nc3s2)cc1	3%	11%	.	.
O=C(NCCCc1nc2ccccc2n1Cc1ccccc1Cl)C1CCCCC1	.	.	.	11%
CCC(C)(C)NS(=O)(=O)c1cc(-c2cc(C)no2)ccc1C	.	.	.	-3%
CCn1c2ccccc2c2nc3cc(OC)c(OC)cc3nc21	3.3µM*	30%	-30%	-29%
CC(=O)N1CCN(Cc2nc3scc(-c4ccccc4)c3c(=O)[nH]2)CC1	13µM*	?	1%	-10%
COc1ccccc1NC(=O)CSc1ccc(-c2ccco2)nn1	?	4%	-1%	20µM*
CCOC(=O)NNC1CC(=O)N(c2ccc(OC)cc2)C1=O (stereo unspecified)	-2%	2%	0%	0%
CC(C)NC(=S)N(CCc1ccncc1)C(C)C	1.3µM*	-4%	-11%	9%
CC(C)Sc1ncc(Cl)c(C(=O)Nc2nc3ccc(S(C)(=O)=O)cc3s2)n1	.	.	.	2%
CC(=O)N1c2ccccc2Oc2cc3ccccc3cc21	?	1.9µM*	-37%	1%
CCn1c(O)c(C(C#N)=C2N=c3ccccc3=N2)c2ccccc21	42%	?	19%	0%
COc1ccc(CCNC(=O)Cn2nc(C)n3c(cc4cc(F)ccc43)c2=O)cc1OC	.	.	.	4%
O=C(OCC(=O)N1CCc2ccccc21)c1ccccc1	187%	181%	0%	8%
O=C(CN1C(=O)COc2ccc(S(=O)(=O)N3CCCCCC3)cc21)N1CCN(c2ccc(F)cc2)CC1	.	.	.	-1%
N#CC1=C(N)C(C#N)(C#N)[C@H](c2ccncc2)[C@H]2CN(C(=O)OCc3ccccc3)CC=C12	?	10µM*	-10%	?
CC(=O)N(c1ccccc1C)C1CCCC1	-23%	8%	4%	-1%
Cc1ccn2c(=O)nc(SCC(=O)NCc3ccco3)nc2c1	29%	4%	.	35µM*
CC(C)(C)C(=O)OCOC(=O)[C@@H]1N2C(=O)[C@@H](N=CN3CCCCCC3)[C@H]2SC1(C)C	-3%	-15%	.	-16%
CCOc1cc(N2CCOCC2)c(OCC)cc1NC(=O)COC(=O)c1ccccc1OC(F)F	30%	-24%	1%	-2%
CCOC(=O)c1ccc(N2C(=O)CC(Sc3nc(C)cc(C)n3)C2=O)cc1 (stereo unspecified)	-19%	10%	-1%	-19%
Cc1ccc(N2CC(C(=O)OCC(=O)NNC(=O)c3ccccc3)CC2=O)cc1 (stereo unspecified)	11%	7%	-1%	2%
COc1ccc(C(=O)Nc2ccc(NC(=O)c3cccs3)cc2)cc1[N+](=O)[O-]	-11%	11%	-3%	-4%
Cc1cccc(NC(=S)N/N=C/c2ccc3c(c2)OCO3)c1	-18%	20%	?	-1%
Cc1cccc(N(C)S(=O)(=O)c2c(C)noc2C)c1	9.3µM*	8%	-9%	-8%
SMILES	Pf growth 96h	Pf growth 48h	SARS PLpro yeast	Sm TGR inh
COc1ccccc1NC(=S)N(CCCN1CCOCC1)Cc1cn(C)c2ccccc12	43%	?	21%	-7%
Cc1ccc(N2CCN(S(=O)(=O)c3c(C)nc4scc(C)n4c3=O)CC2)c(C)c1	?	-14%	-14%	-24%
COc1ccc(OC)c(NC(=O)CSc2nc3ccccc3c3nc4ccccc4n23)c1	?	0.83µM*	6%	-20%
CCCOc1ccc(N2C(=O)CC(NCc3cccs3)C2=O)cc1 (stereo unspecified)	5.2µM*	-1%	-21%	-5%
COc1cc(NC(=O)Cc2ccccc2)ccc1NC(=O)c1ccccc1	10µM*	12%	8%	7%
CC(CNC(=O)CCn1c(=O)c2cccn2c2ccc(F)cc21)c1ccccc1 (stereo unspecified)	13µM*	?	7%	4%
COCCN(CC1CCCN(C2Cc3ccccc3C2)C1)C(=O)CSC (stereo unspecified)	?	?	-5%	32µM*
NS(=O)(=O)c1ccc(N2N=C(c3ccccc3)CC2c2ccc(F)cc2)cc1 (stereo unspecified)	?	12µM*	-17%	0%
CCOc1ccc(/C=C2\SC(=S)N(C)C2=O)cc1OC	-14%	116%	0%	0%
COC(=O)Cn1cc(C#N)c2ccccc21	30%	-3%	-3%	-2%
COc1cc(C(=O)N[C@H](C(=O)NC2CCCCCC2)C(C)C)cc(OC)c1OC	12µM*	.	-12%	-8%
COc1ccccc1NS(=O)(=O)c1cccc(C(=O)N/N=C/c2ccc([N+](=O)[O-])o2)c1	1.7µM*	1.9µM*	-2%	?
Cc1ccc(-c2c(CN3CCN(c4cccc(C)c4)C(C)C3)csc2C)cc1 (stereo unspecified)	.	.	.	3%
CN1c2ccc([N+](=O)[O-])cc2CC2(C(=O)NC(=O)N(c3ccccc3)C2=O)C1c1ccccc1 (stereo unspecified)	2.9µM*	3.3µM*	3%	1%
O=C(NNc1nc(-c2ccccc2)cs1)c1cccs1	?	?	9%	-20%
COc1ccc(NC(=O)Cn2c(=O)n(-c3ccc(OC)cc3OC)c(=O)c3c(C)c(C)sc32)cc1	12µM*	?	-5%	5%
COc1cc(CCC(=O)N2CCN(c3ccccc3)CC2)cc(OC)c1OC	-4%	-9%	-5%	-4%
O=c1[nH]c(C2CCN(S(=O)(=O)c3ccccc3C(F)(F)F)CC2)nc2c1nnn2Cc1ccccc1	2.6µM*	5.9µM*	-3%	-14%
Cc1cc(C)c[n+](CC(=O)c2c(C)cc(C)c([N+](=O)[O-])c2C)c1	0%	-25%	-4%	-2%
O=C(O)/C=C/c1ccccc1	-9%	-6%	.	.
CC(NCC(=O)Nc1ccccc1C(=O)NC1CC1)c1ccco1 (stereo unspecified)	7%	1.7µM*	4%	2%
CSc1ccc(-c2nc(CSCC(=O)NCCCN3CCOCC3)c(C)o2)cc1	9.3µM*	.	7%	0%
CC(NC(=O)Nc1cccc(Cl)c1)C(c1cccs1)N1CCCC1 (stereo unspecified)	9.3µM*	?	27%	9%
COc1ccc(N2CCN(C(c3ccccc3OC)c3nnnn3C3CCCC3)CC2)cc1 (stereo unspecified)	.	15µM*	-23%	?
Cc1ccc(NC(=O)N2C(=O)C3(OCCO3)c3ccccc32)cc1	6.6µM*	103%	-7%	0%
CC(=O)Nc1ccc(OCC(O)Cn2c3ccccc3c3ccccc32)cc1 (stereo unspecified)	34%	?	-7%	-18%
CN(Cc1ccccc1)C(=O)c1ccc2c(c1)N(Cc1ccc(Cl)cc1)C(=O)c1ccccc1S2=O (stereo unspecified)	.	.	.	-2%
Cc1ccc(/C=N/Nc2cc(C)nc(NCc3ccccc3)n2)cc1	1µM*	0.59µM*	-5%	13%
COc1ccc(-c2cc(C(=O)NCc3ccc(F)cc3)c3c(-c4ccc(F)cc4)[nH]nc3n2)cc1OC	.	.	.	4%
COc1ccc(CC2(CO)CCN(Cc3cccnc3)CC2)cc1	-18%	10µM*	-1%	4%
